# Source: PubChem BioAssay (National Center for Advancing Translational Sciences (NCATS))
# FEN1 inhibitor – inhibitors of human flap endonuclease 1; P39748; Potency, µM (titrated, usually from 114 µM), inactives show top-dose activity change, negative = inhibition, actives largely listed as inhibitors; Recombinant FEN1 flap cleavage, fluorescence, 15 min; hit rate 0.35% among 390,000; note: % is set by controls: 0 for no effect and ±100 for the full control effect; nearly all actives have a fitted effect of over 65% in size
# Target sequence (P39748 whole entry, looked up): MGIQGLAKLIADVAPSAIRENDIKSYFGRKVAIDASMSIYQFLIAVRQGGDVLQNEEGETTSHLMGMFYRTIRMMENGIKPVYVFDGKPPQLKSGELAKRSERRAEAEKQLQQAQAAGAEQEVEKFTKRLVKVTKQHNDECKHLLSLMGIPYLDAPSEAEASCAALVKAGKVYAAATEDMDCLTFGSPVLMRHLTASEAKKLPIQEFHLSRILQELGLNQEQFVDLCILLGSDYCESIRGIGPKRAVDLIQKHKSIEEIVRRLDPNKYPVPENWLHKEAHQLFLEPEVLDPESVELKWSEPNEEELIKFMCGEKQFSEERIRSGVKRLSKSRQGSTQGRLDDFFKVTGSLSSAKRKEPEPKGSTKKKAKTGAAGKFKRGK
#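 Potency values derive from four-parameter Hill fits of normalized qHTS data. The reaction used 10 nM FEN1 preincubated 15 min at room temperature with compound, then 50 nM DNA substrate, read at 0 and 15 min.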
# Pol kappa inh-1 – DNA polymerase kappa (human) inhibition; hit rate 0.53% among 400,000; Q9UBT6; AID 588579; Potency, µM (highest dose often 107 µM), for the others: at the top dose activity, negative = inhibition, most hits filed as inhibitors; purified Pol kappa, fluorescent DNA synthesis assay, 10 min; note: % is set by controls: 0 for no effect and ±100 for the full control effect
#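 Readout: fluorescence, taken kinetically at 0 and 10 min. Conditions: 10 nM Pol kappa, 15 min RT compound preincubation, 50 nM substrate final. Controls: enzyme-free buffer wells.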
# Pol eta inh-1 – DNA polymerase eta (human) inhibition | Q9Y253 | Potency, µM (highest dose often 114 µM), without a hit: at the top dose activity change, negative = inhibition, actives largely listed as inhibitors | hit rate 1.2% among 390,000 | recombinant Pol eta, fluorescent DNA replication assay; note: % is set by controls: 0 for no effect and ±100 for the full control effect
#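 Pol eta (10 nM) was preincubated with compounds for 15 min at room temperature, after which fluorescent replication substrate (50 nM final) was added to start the reaction. Fluorescence was read kinetically at 0 and 10 min.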
# Pol iota inh – DNA polymerase iota (human) inhibition; Pol iota fluorescent replication assay, 10 min; Potency, µM (highest dose often 115 µM), without a hit: top-dose activity, negative = inhibition, most hits filed as inhibitors; hit rate 1% among 390,000; AID 588590
#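 Fluorescent replication assay read twice, at 0 min and 10 min after adding 50 nM (final) substrate. Enzyme (10 nM) and compounds were first incubated 15 min at room temperature; enzyme-free buffer wells were negative controls.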
# POLB inh – inhibitors of human DNA polymerase beta. P06746. Pol beta primer extension/strand displacement, fluorescence kinetic. Potency, µM (series often up to 114 µM), inactives show at the highest dose activity change, negative = inhibition, hits mostly inhibitors. hit rate 1.3% among 340,000. AID 485314; note: % is set by controls: 0 for no effect and ±100 for the full control effect
#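 Curves were derived by four-parameter Hill fits of normalized qHTS data. The kinetic fluorescent primer-extension read was taken at 0 and 10 min after 50 nM substrate, following a 15 min room-temperature preincubation of 10 nM enzyme with compounds.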
# PGK inhibitor – blocks T. brucei phosphoglycerate kinase; PGK/GAPDH coupled, Kinase-Glo luminescence, 60 min; hit rate 0.043% among 380,000; AID 602233; P07378; Potency, µM (top dose mostly 57.5 µM), for inactives: at the highest dose activity change, negative = inhibition, actives largely listed as inhibitors; note: % is set by controls: 0 for no effect and ±100 for the full control effect; nearly all actives have a fitted effect of over 60% in size
#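 Recombinant glycosomal PGK reaction used 1,3-bisphosphoglycerate generated in-well by GAPDH (100nM final) in 100mM TEA pH 7.6, 5mM MgCl2, 0.01% Tween-20. After 60 minutes at room temperature, ATP was read by Kinase-Glo Plus luminescence end-point.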
# TbPGK inh – TbPGK inhibition, hit validation. shares compounds with Pol kappa inh-1. Potency, µM (top dose mostly 57.5 µM), for the others: top-dose activity change, negative = inhibition, usual class: inhibitors. TbPGK coupled GAPDH assay, Kinase-Glo luminescence. hit rate 79% among 500; note: % is set by controls: 0 for no effect and ±100 for the full control effect; nearly all actives have a fitted effect of over 65% in size
# POLI cherry-pick – Inhibitors of human DNA polymerase iota, confirmation; Potency, µM, hits mostly inhibitors; Pol iota primer extension, TAMRA/BHQ fluorescence; shares compounds with Pol kappa inh-1; hit rate 77% among 1,500; AID 720496
# Pol kappa inh-2 – confirmation of human DNA polymerase kappa inhibitors. shares compounds with Pol eta inh-1. purified Pol-kappa, fluorescent strand-displacement substrate. Potency, µM, most hits filed as inhibitors. hit rate 76% among 920. AID 720501
# Pol eta inh-2 – Pol eta (human) inhibition, cherry-pick confirmation; Pol eta primer extension, TAMRA/BHQ fluorescence, 10 min; Potency, µM, usual class: inhibitors; shares compounds with Pol eta inh-1; hit rate 64% among 2,600; AID 720502
# The depositor's hits bear a star; i = inactive; ? = inconclusive; nt = no result given; [ ] = another dose, or the depositor's remark. An excerpt weighted towards active compounds, which were near 2.4% of everything screened. Calls come from the whole dose curve; as a rule, active = well fitted curve in the direction sought with a large enough effect; inconclusive = small, poorly fitted or top-dose-only effect, or another doubt; inactive = no such curve, though single readings can be large; an effect the other way counts as inactive or inconclusive. Potency is the fitted concentration of half-maximal effect.
SMILES,FEN1 inhibitor,Pol kappa inh-1,Pol eta inh-1,Pol iota inh,POLB inh,PGK inhibitor,POLI cherry-pick,Pol eta inh-2,others
COc1ccc(CCC(=O)O)c(O)c1,-27%,71µM*,32µM*,?,40µM*,?,75*,67*,
CCC(=O)Nc1ccc2nc3c(=O)[nH]c(=S)[nH]c3nc2c1,50µM*,45µM*,18µM*,?,40µM*,-17%,27*,30*,Pol kappa inh-2=17*
COc1cc2c(cc1NC(=O)CSc1nc3ccccc3[nH]1)oc1ccccc12,-7%,?,50µM*,45µM*,5%,-6%,42*,43*,
COc1cc(/C=N\NC(=O)c2ccc(=O)[nH]n2)cc(OC)c1OC,1%,50µM*,?,16µM*,13µM*,-5%,30*,48*,
Cc1ccc2nc(/C(C#N)=C\c3ccc(N4CCCCC4)c([N+](=O)[O-])c3)[nH]c2c1,3%,-11%,-14%,?,25µM*,-8%[11.5 µM],38*,60*,Pol kappa inh-2=47*
COc1cccc2c(SCC(=O)N/N=C/c3ccc(O)c(O)c3)cc(C)nc12,?,13µM*,7.9µM*,11µM*,2µM*,?,30*,19*,
COC(=O)c1sccc1NC(=O)Nc1ccc(F)cc1,2%,0%,-15%,-7%,3%,?,nt,nt,TbPGK inh=13µM*
CCCCNC(=O)[C@@H]1CC=C[C@@H]2CCN(CCCC)C(=O)[C@@H]21,-4%,-22%,nt,4%,nt,nt,nt,nt,
CS(=O)(=O)N1CCN(/[N+]([O-])=N/Oc2ccc([N+](=O)[O-])cc2[N+](=O)[O-])CC1 (tested in a mixture with another compound),-17%,-14%,nt,?,nt,nt,nt,nt,
CN1CCN(c2ncc3nc(-c4cccs4)c(=O)n(Cc4cccs4)c3n2)CC1,nt,-17%[60.1 µM],nt,nt,nt,nt,nt,nt,
COc1ccc2c(=O)c3c(=O)n(Cc4ccco4)c(-c4ccco4)nc3oc2c1,?,71µM*,35µM*,20µM*,?,-17%,67*,43*,
CC(=O)N=C1SC2CS(=O)(=O)CC2N1c1ccc(-c2nc3ccc(C)cc3s2)cc1 (stereo unspecified),nt,nt,nt,nt,-3%,nt,nt,nt,
COc1cccc(/C=N/NC(=O)c2cc3cc([N+](=O)[O-])ccc3s2)c1O,50µM*,-22%,3.5µM*,14µM*,3.5µM*,?,nt,48*,TbPGK inh=2.9µM*
O=C(O)CN1C(=O)/C(=C\c2cc(Br)ccc2OCc2ccc(Cl)cc2)SC1=S,?,-3%,22µM*,-6%,?,nt,?,48*,
CCCc1nc2sc3ccccc3c(=O)c2c(=O)n1Cc1ccccc1,10%,5%,-21%,29%,nt,-5%,nt,nt,
COc1ccccc1/C=C1\SC(=S)N(C(C(=O)O)c2ccccc2)C1=O (stereo unspecified),-8%,-5%,-18%,14%,-23%,-1%,nt,nt,
Cc1ccc(/C=C/c2onc(C)c2S(=O)(=O)N2CCC(C(=O)Nc3cccc(C#N)c3)CC2)cc1,-18%,-8%[60.1 µM],3%,0%,-1%,-10%,nt,nt,
O=C1CCCC2=C1C(c1ccc(O)c(O)c1)c1c(ccc3ncccc13)N2 (stereo unspecified),?,?,25µM*,?,6.3µM*,?,67*,?,
O=S(=O)(NCC(c1ccco1)S(=O)(=O)c1cccs1)c1ccccc1 (stereo unspecified),18%,-2%[60.1 µM],-13%,16%,9%,8%,nt,nt,
COc1ccc2c(c1)CC/C(=C\Nc1ccc3c(c1)OCO3)C2=O,-15%,-13%,-11%,?,-1%,-5%,nt,nt,
Cc1ccc(C)c(CSc2nc(-c3ccccc3F)nc3c2Cc2c(CO)cnc(C)c2O3)c1,-2%,6%,-13%,30%,10%,i,nt,nt,
CCc1cccc(C)c1NC(=O)c1cnn(-c2ccc(OC)cc2)c1C1CCN(C(=O)OC(C)(C)C)CC1,3%,-9%,-21%,15%,-22%,-7%,nt,nt,
Cc1ccc(-n2nc3c(=O)n(C(C)C(=O)NCc4ccccc4C)nc(C)c3c2C)cc1 (stereo unspecified),?,-10%,89µM*,-25%,45µM*,-11%,75*,?,Pol kappa inh-2=67*
N[C@@H](CCS(=O)O)C(=O)O,nt,7%[19.4 µM],nt,nt,nt,nt,nt,nt,
CC(C)(C)n1ncc2c(=O)n(Cc3cccc(Cl)c3Cl)cnc21,-4%,-16%,nt,20%,nt,nt,nt,nt,
O=C(N/N=C/c1ccncc1)c1cc([N+](=O)[O-])cc([N+](=O)[O-])c1O,-12%,-5%,25µM*,?,0%,-17%,nt,?,
CC1CCc2c(sc(NC(=O)c3ccccc3C(=O)O)c2C#N)C1 (stereo unspecified),-10%,-11%,10%,34%,24%,-5%,nt,nt,
CCOC(=O)/C(=C\c1ccc(N2CCC(c3ccccc3)=N2)cc1)C(C)=O,-7%,-5%,?,-11%,nt,i,nt,?,
CC1=C(C(=O)Nc2ccccc2C)C(c2ccc[nH]2)n2ncnc2N1 (stereo unspecified),?,32µM*,8.9µM*,22µM*,40µM*,-21%,21*,30*,
